# From PubChem BioAssay
# Efflux pump mplx: antifungal efflux pump inhibition, Nile Red retention | S. cerevisiae Candida pump triplex | inhibition, % at 10 µM | 330,000 tested, 0.44% active | AID 485275;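 active = plate passing quality check with inhibition over a set limit, or well fluorescence over plate mean plus 4 SD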;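 note: Nile Red retained in pooled yeast measured as flow cytometry median fluorescence; 0% = buffer negative control and 100% = Enniatin B positive control; higher means more Nile Red kept so more efflux inhibition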
# ATG4B inh: blocks human ATG4B protease cleavage of LC3 substrate; ATG4B cleavage of LC3-PLA2, NBD-HPC fluorescence, 1 h; inhibition, % at 8.33 µM; 340,000 tested, 0.51% active; in the data active = inhibition above about 40%
# Yeast superoxide: caloric restriction mimetics inhibiting age-related superoxide in yeast | S. cerevisiae aged cells, superoxide DHE fluorescence; stronger effect = lower value | superoxide response (% of plate mean), % at 10 µM | 330,000 tested, 0.18% active;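 active = superoxide response under a set limit, about three screen SD below normal, cut at about 65% in these data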;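 note: yeast aged for seven days with compound at 30 °C before DHE staining; 100% = average MFI of all compound-treated wells on the plate with controls excluded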
# GRK2 aptamer HTS: human GRK2 inhibition via aptamer displacement; inhibition of aptamer binding, % at 10 µM; bead flow cytometry, FAM-aptamer displacement from GRK2; 330,000 tested, 0.59% active;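 active = inhibition of aptamer binding above 40%, roughly 3 SD of noise, on plates passing a quality check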;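 note: median bead fluorescence of bound FAM aptamer so fluorescent compounds give negative values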
# Target sequence (P25098 whole entry, looked up): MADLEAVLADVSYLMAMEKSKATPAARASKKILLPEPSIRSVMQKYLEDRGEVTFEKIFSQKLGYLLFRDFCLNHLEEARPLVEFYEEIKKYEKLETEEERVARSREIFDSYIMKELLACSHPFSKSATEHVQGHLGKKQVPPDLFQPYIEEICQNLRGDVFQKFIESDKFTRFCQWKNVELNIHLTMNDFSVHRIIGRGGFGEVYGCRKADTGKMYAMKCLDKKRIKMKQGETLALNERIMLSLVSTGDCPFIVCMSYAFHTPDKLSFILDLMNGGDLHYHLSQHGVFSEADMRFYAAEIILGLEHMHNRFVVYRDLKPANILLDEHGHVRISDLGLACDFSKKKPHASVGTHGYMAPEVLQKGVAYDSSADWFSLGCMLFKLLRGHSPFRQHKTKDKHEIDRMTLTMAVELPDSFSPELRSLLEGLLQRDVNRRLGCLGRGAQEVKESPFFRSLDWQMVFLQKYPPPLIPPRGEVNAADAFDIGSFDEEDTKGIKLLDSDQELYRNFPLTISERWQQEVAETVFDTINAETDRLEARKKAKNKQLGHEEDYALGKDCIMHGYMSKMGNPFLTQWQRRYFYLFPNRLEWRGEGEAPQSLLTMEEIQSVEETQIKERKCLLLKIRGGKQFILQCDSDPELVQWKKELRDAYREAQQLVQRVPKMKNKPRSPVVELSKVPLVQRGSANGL
# Cmpd fluor yeast: counter-screen for efflux pump inhibitors: compound fluorescence | 1,700 tested, 4% active | S. cerevisiae AD/pABC3, flow cytometry | shares compounds with Efflux pump mplx | fluorescence ratio to DMSO, % at 10 µM;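 active = fluorescence ratio to DMSO above its plate's cutoff, the plate mean ratio plus 5 SD, cut at about 210% in these data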;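 note: unstained yeast with no Nile Red so the signal is compound autofluorescence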
# CaMdr1 efflux inh: blocks the Candida albicans Mdr1 efflux pump in yeast. shares compounds with Efflux pump mplx. S. cerevisiae AD/CaMDR1, Nile Red efflux, flow cytometry. inhibition, % at 10 µM. 1,700 tested, 1% active. AID 588518; in the data active = inhibition above about 26%;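 note: 0% = DMSO vehicle and 100% = reference inhibitor; higher means more Nile Red retained so more efflux inhibition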
# Cdr2 pump inh: Candida Cdr2 efflux pump inhibition. shares compounds with Efflux pump mplx. S. cerevisiae AD/CaCDR2, Nile Red retention, flow cytometry. Nile Red retention ratio vs DMSO, % at 10 µM. 1,700 tested, 4% active. AID 588520; in the data active = Nile Red retention ratio vs DMSO above about 190%;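 note: higher ratio means more blocking of Cdr2 efflux of the dye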
# CaCdr1 efflux inh: blocks the Candida albicans Cdr1 efflux pump in yeast | inhibition, % at 10 µM | shares compounds with Efflux pump mplx | S. cerevisiae AD/CaCDR1, Nile Red efflux, flow cytometry | 1,700 tested, 1% active;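 active = inhibition above the screen-wide mean plus twice its standard deviation, cut at about 32% in these data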
# An asterisk follows results filed as active; nt = not tested or not shown. Compounds with a hit are over-represented: about 1.6% of the library has one in this group of screens.
SMILES,Efflux pump mplx,ATG4B inh,Yeast superoxide,GRK2 aptamer HTS,Cmpd fluor yeast,CaMdr1 efflux inh,Cdr2 pump inh,CaCdr1 efflux inh
COc1ccc(S(=O)(=O)N2CCOCC2)cc1NC(=O)COC(=O)CC1CC2CCC1C2 (configuration not stated),0.8*,-16,110,3,105,0,91,0
COc1cc(C(c2c(C(=O)O)[nH]c3ccccc23)c2c(C(=O)O)[nH]c3ccccc23)ccc1OCc1ccccc1,1,38,153,3,nt,nt,nt,nt
CN(CCc1ccccn1)C(=O)c1ccc(OC(F)(F)F)cc1,0.8*,3,107,3,98,0,107,0
CSc1nc2sc3c(c2c(=O)n1C)CCCC3,0,-6,100,2,nt,nt,nt,nt
C#CCOCCOCCOCCNc1nc(N2CCN(C(=O)CCCCCCCCCCNC(=O)[C@H]([C@@H](C)CC)n3cc(CCCCN=C(N)N)nn3)CC2)nc(N2CCN(C(=O)CCCCCCCCCCNC(=O)[C@H]([C@@H](C)CC)n3cc(CCCCN=C(N)N)nn3)CC2)n1,3,nt,103,0,nt,nt,nt,nt
CCOc1ccccc1-c1nc(C(N)=O)c2[nH]c(=O)n(-c3ccccc3)c2n1,0,4,96,4,106,0,96,0
COc1cccc(C2=Nn3c(nnc3-c3ccccc3O)SC2)c1,0,-29,82,4,nt,nt,nt,nt
O=C(Cc1c2ccccc2nc2ccccc12)c1ccccc1,15*,-5,125,0,92,0,106,0
COc1ccc(NC(=S)Nc2ccccc2)c(OC)c1,1.1*,-3,104,1,107,0,104,0
COc1ccc(NC(=O)C2OC3OC(C)(C)OC3C3OC(C)(C)OC23)cc1 (configuration not stated),1.5*,2,90,0,101,0,120,0
O=C1CCCN1CCCNc1ccc2nnc(CCC(=O)N3CCN(c4ccccc4)CC3)n2n1,1.3*,1,99,2,99,0,90,0
CSc1ccccc1C(=O)Nc1ccc(C)c(C)c1,1.4*,6,144,3,108,0,114,0
Cc1[nH]c2ccc(C(=O)NCCN3CCOCC3)cc2c1C,1.4*,5,124,0,112,0,125,0
O=C(NCC(c1cccs1)N1CCOCC1)c1ccc(Cl)c(S(=O)(=O)N2CCOCC2)c1 (configuration not stated),1.1*,-3,101,0,102,0,97,0
O=C(CCS(=O)(=O)c1ccccc1F)Nc1ccc(N2CCN(Cc3ccccc3)CC2)cc1,1.9*,-13,113,0,109,0,89,0
O=C(CSc1nnc(NC(=O)c2ccccc2F)s1)NC1CC1,0,-3,99,2,nt,nt,nt,nt
O=[N+]([O-])c1ccc(C(O)CN=Cc2ccc(O)cc2O)cc1 (configuration not stated),0,-5,104,0,nt,nt,nt,nt
COC/C=C/C1=CC2=CC(=O)C(C)(OC(=O)c3cnc4ccccc4n3)C(=O)C2=CN1Cc1ccc(OC)cc1 (configuration not stated),0.6*,-3,80,5,121,1,114,0
Nc1nonc1-n1nnc(C(=O)N/N=C/c2ccc(O)cc2)c1CN1CCCCCC1,0,-7,99,6,nt,nt,nt,nt
Cc1nn(-c2ccc([N+](=O)[O-])cc2)c2c1C(c1ccc(OC(F)F)cc1)N1C(=N2)C(=O)Nc2ccccc21 (configuration not stated),1.6*,-1,106,13,116,1,133,0
Cc1ccc(/C=C2\C(=O)ON=C2c2ccccc2)o1,0,2,112,0,nt,nt,nt,nt
O=C(CCCc1ccccn1)c1ccc(-c2ccccc2)cc1,nt,12,nt,nt,nt,nt,nt,nt
CN(C)c1ccc(/C=C2/C=C(c3ccc4c(c3)CCCC4)OC2=O)cc1,0.8*,-2,88,1,132,0,148,0
COc1ccc(C(C(=O)NC(C)(C)C)N(CC2CCCO2)C(=O)CCC(=O)Nc2cc(C)on2)cc1 (configuration not stated),0.8*,-16,118,0,100,0,98,0
Cc1ccc(CCNC(=O)CCNS(=O)(=O)c2ccc3c(c2)c(=O)n(C)c(=O)n3C)cc1,9.0*,-6,92,0,100,0,89,0
SMILES,Efflux pump mplx,ATG4B inh,Yeast superoxide,GRK2 aptamer HTS,Cmpd fluor yeast,CaMdr1 efflux inh,Cdr2 pump inh,CaCdr1 efflux inh
COc1ccc(S(=O)(=O)N(C)C[C@H]2Oc3c(NC(=O)Nc4ccc(C(F)(F)F)cc4)cccc3C(=O)N([C@H](C)CO)C[C@@H]2C)cc1,34*,-22,83,0,104,0,114,0
NC(=O)c1nc(-c2ccco2)nc2c1[nH]c(=O)n2-c1ccc(Cl)c(Cl)c1,1.2*,6,101,3,107,0,105,0
Cc1ccc2[nH]cc(/C=C/c3cc[n+](C)cc3)c2c1,9.3*,-10,93,0,908*,7,137,6
S=C(Nc1ccc(Cc2ccncc2)cc1)Nc1cccc(Cl)c1,0,8,125,0,nt,nt,nt,nt
COc1ccc(CN2CCNC(=O)C2CC(=O)NCCCn2cccn2)c(OC)c1 (configuration not stated),0,-12,98,1,nt,nt,nt,nt
COc1ccc(CC(=O)Nc2c3c(nn2C(C)(C)C)CS(=O)C3)cc1 (configuration not stated),1.8*,-6,123,13,114,0,100,0
c1coc(CSSCc2ccco2)c1,0,-4,83,3,nt,nt,nt,nt
Cc1sc(NC(=O)c2cccs2)nc1-c1ccccc1,-1,33,90,1,nt,nt,nt,nt
NC1=NC[C@H](Cc2ccc(O)cc2)N1CC1CCCCC1,0,-11,94,0,101,0,96,0
COc1ccc(C2c3ccc4ccccc4c3Oc3ncn(CCN4CCOCC4)c(=N)c32)cc1 (configuration not stated),1.0*,-22,78,0,108,0,112,0
COCCCn1c(=S)[nH]c2sc3c(c2c1=O)CCCC3,0,-3,94,1,nt,nt,nt,nt
COC(=O)Cc1ccc(NC(=S)N2CCN(c3cc(Cl)ccc3C)CC2)cc1,0,-7,100,2,nt,nt,nt,nt
COc1ccc(C2CC(O)(c3ccccc3)Oc3cc(OC)cc(OC)c32)cc1 (configuration not stated),nt,-3,nt,nt,nt,nt,nt,nt
O=C(Nc1ccc(S(=O)(=O)Nc2ncccn2)cc1)c1ccc(Cl)c([N+](=O)[O-])c1,0,-11,97,0,nt,nt,nt,nt
Cc1nc2ccccc2n2c(O)c(CC(=O)O)cc12,0.5*,4,91,1,100,0,94,0
COc1ccc(C(C)=O)cc1CSCC(=O)O,0,0,97,2,nt,nt,nt,nt
CC(C)[C@H](NC(=O)c1ccccc1Cl)C(=O)Nc1ccc(S(=O)(=O)Nc2nccs2)cc1,0,1,97,0,nt,nt,nt,nt
NC(=O)/C(=C\c1ccccc1)NC(=O)c1ccc(NC(=O)c2ccccc2)cc1,0,32,107,2,nt,nt,nt,nt
